TRHR ag – agonists of human TRH receptor; TRHR cells, calcium flux fluo-8, FDSS agonist mode; P34981; activation, % at 2 µM; actives 0.18% (n = 360,000); AID 493084; note: 0% is about no effect
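In this calcium-flux screen, cells bearing human TRHR are dye-loaded with fluo-8, baselined for 10 cycles, then exposed to library compounds; positive kinetic calcium responses during the agonist phase mark hits, with TRH as control.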
USP1 inh – inhibitors of human USP1/UAF1 deubiquitinase; actives 0.23% (n = 390,000); Potency, µM (highest dose often 57.1 µM), for inactives: at the highest dose activity change, negative = inhibition, actives largely listed as inhibitors; O94782; AID 743255; recombinant USP1/UAF1, Ub-Rhodamine cleavage fluorescence; active = well fitted inhibition curve with a large enough effect; inconclusive = small, poorly fitted or top-dose-only effect; inactive = no such curve, though single readings can be large or run the other way; note: potency is the fitted concentration of half-maximal effect; % is set by controls: 0 for no effect and ±100 for the full control effect; nearly all actives have a fitted effect of over 60% in size
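Step one: compound is pinned into 1nM USP1/UAF1 in HEPES pH 7.8 buffer with TCEP. Step two: 15 min room-temperature incubation. Step three: Ub-Rho (150nM final) starts cleavage, tracked by fluorescence over six one-minute reads.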
D1 ag – agonists of human D1 dopamine receptor | AID 504660 | HEK293 T-REx D1 cells, calcium flux, agonist mode | actives 1% (n = 360,000) | activation, % at 2 µM | P21728; note: 0% is about no effect
Target sequence (P21728 whole entry, looked up): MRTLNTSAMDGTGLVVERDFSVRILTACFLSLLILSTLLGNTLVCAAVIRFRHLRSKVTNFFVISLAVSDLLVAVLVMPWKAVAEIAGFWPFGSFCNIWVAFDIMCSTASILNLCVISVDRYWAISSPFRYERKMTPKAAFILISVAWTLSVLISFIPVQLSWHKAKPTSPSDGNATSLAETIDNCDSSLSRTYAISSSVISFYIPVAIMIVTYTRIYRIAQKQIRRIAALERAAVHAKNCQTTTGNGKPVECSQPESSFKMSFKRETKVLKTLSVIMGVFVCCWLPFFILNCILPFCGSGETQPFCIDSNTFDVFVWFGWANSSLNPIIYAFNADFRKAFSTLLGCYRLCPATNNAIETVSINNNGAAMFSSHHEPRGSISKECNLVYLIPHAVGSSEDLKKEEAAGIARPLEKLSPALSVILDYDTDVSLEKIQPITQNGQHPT
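Agonism was scored from calcium flux recorded over 180 s (1 read/s) after pintool compound addition, following a 10-cycle baseline. Cells were inducible force-coupled HEK293 TREx D1, plated overnight at 30 C and loaded with no-wash calcium dye.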
D1 potentiator – enhances dopamine response at the human D1 receptor. P21728. HEK293 TREx D1 cells, calcium flux, dopamine EC20 potentiation. actives 0.036% (n = 360,000). potentiation, % at 10 µM. AID 504651; in the data active = potentiation above about 30%; note: 0% is about no effect
TRHR PAM – TRH receptor (human) allosteric enhancement; P34981; TRHR cells, fluo-8 calcium fluorescence, EC20 TRH enhancement; enhancement, % at 2 µM; actives 0.66% (n = 360,000); in the data active = enhancement above about 30%; note: 0% is about no effect
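Enhancer read-out: after compound pinning and an initial kinetic agonist-mode read, an EC20 of TRH (10 nM final) was injected and fluo-8 calcium signal (Ex 480/Em 530) followed at 1 s/cycle for 100 cycles in TRHR-expressing cells.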
D1 antagonist – antagonists of human D1 dopamine receptor; P21728; HEK293 TREx D1 cells, calcium flux, dopamine EC80; active compounds read low; activity change, negative = inhibition, % at 10 µM; actives 3.2% (n = 360,000); in the data active = activity change below about -30%; note: % is set by controls: 0 for no effect and ±100 for the full control effect
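Antagonism measured as reduced calcium response to an EC80 dopamine addition following 180 s compound pre-read; cells were inducible HEK293 Trex D1 plated overnight at 30 C, read kinetically at 1 cycle/sec.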
* marks the source's active call; other numbers are inactive results; ? = inconclusive; / = no result given; ! = repeats disagree. An excerpt weighted towards active compounds, which were near 4.4% of everything screened. Cut-off read from the data, not from the text of the source, unless noted: active = activation above about 30%; inactive = the rest.

SMILES | TRHR ag | USP1 inh | D1 ag | D1 potentiator | TRHR PAM | D1 antagonist
CN(C)c1ccc(C(=O)/C=C/c2ccc(Br)cc2)cc1 | 0.4 | -22.9% | 4.9 | -3.5 | -4.5 | -33.1*
Cc1ccc(-c2nc(N)sc2CC(=O)OCC(=O)N2C(C)CCCC2C)cc1 (configuration not stated) | -1.2 | -18.0% | 4.8 | -4.2 | -6.1 | -5.0
CN(C)c1ccc(C=C(c2nnnn2-c2ccccc2)c2nnnn2-c2ccccc2)cc1 | 7.3 | 31.1% | 61.4* | -9.6 | 4.0 | 13.9
Cc1ccc(-c2noc(-c3nnn(-c4ccc(Br)cc4F)c3C)n2)cc1 | 0.3 | -11.4% | 0.9 | 4.0 | 0.8 | -11.4
CCOc1cc(C)c(S(=O)(=O)NC2CCCCC2)cc1C | 0.3 | -12.6% | 18.2 | -5.0 | 0.3 | -32.5*
COc1ccc(NC(=O)/C(Cl)=C(/Cl)S(=O)Cc2ccc(Cl)cc2)cn1 (configuration not stated) | 1.3 | ? | -0.3 | -6.7 | -17.0 | -32.5*
CCCSCCCNC(=O)C1CCN(C(=O)c2cc3sccc3n2C)CC1 | -0.1 | -13.0% | 4.0 | -5.8 | -4.0 | -16.6
Cc1ccc(-c2onc(C)c2C)cc1S(=O)(=O)NC1CCCCC1 | -0.3 | -22.7% | 4.3 | -7.9 | -24.6 | -62.5*
COc1ccc(CNC(=O)C(C)n2c(=O)cc(C)c3c(C)nn(-c4ccccc4)c32)cc1 (configuration not stated) | -0.3 | ? | -1.1 | -6.1 | 0.3 | -53.7*
CCN(c1ccc(OC)cc1)S(=O)(=O)c1nnc(NC(=O)c2ccccc2Cl)s1 | 0.1 | -19.4% | 1.9 | -6.6 | 4.4 | -41.9*!
O=C(NCCc1csc(-c2ccccc2)n1)c1ccco1 | -0.4 | -19.3% | 0.1 | -7.9 | 2.0 | -30.4*
CC1CCN(C(=O)Cn2cnc3c(cnn3C(C)(C)C)c2=O)CC1 | 0.2 | -10.2% | 1.7 | -4.2 | 30.0* | -5.9
CCCCCCCCCCOC(=O)Cn1c(COc2ccc(Cl)cc2)[n+](C)c2ccccc21 | 0.4 | ? | 136.7* | -11.6 | -3.4 | -41.8*
COc1ccc(C(CCN2CCOCC2)c2c(OC)cc(OC)c3c(-c4ccccc4)cc(=O)oc23)cc1 (configuration not stated) | / | -21.0% | / | / | / | /
N#CCC(=O)N1CC2(CC(c3cccc(NC(=O)COc4ccc(Cl)cc4)c3)=NO2)C[C@@H]1C(N)=O (some centres not stated) | -0.1 | -20.3% | 1.8 | 1.0 | -5.0 | -41.4*
Cc1ccc(NC(=O)c2sc3nc[nH]c(=O)c3c2C)c(C)c1 | 0.0 | 2.4% | 7.8 | -11.9 | 0.1 | -47.9*
CCc1ccc(NCc2cc3cc4c(cc3n(CC(=O)Nc3ccc(OC)cc3)c2=O)OCO4)cc1 | 0.3 | -20.0% | -0.7 | -2.9 | -3.0 | -2.0
Cc1ccccc1NC1=C(Cl)C(=O)OC1OC(=O)c1ccccc1C (configuration not stated) | -0.1 | -24.3% | 0.8 | -1.3 | -8.0 | -21.9
CSc1ccc(C(=O)C2CCCN(C(=O)c3cccnc3SC)C2)cc1 (configuration not stated) | 1.5 | -3.1% | 9.7 | 2.2 | -14.2 | -31.8*
CCC(C(=O)NC1CC(C)(C)NC(C)(C)C1)c1ccccc1 (configuration not stated) | 0.1 | 4.2% | -1.0 | -14.4 | -2.6 | -4.2
Clc1ccc2oc(-c3cccnc3)nc2c1 | -0.5 | -0.1% | 5.9 | -2.4 | -9.0 | -37.1*
COc1ccc(C(=O)NCCc2csc(-c3ccc(Cl)cc3)n2)cc1 | -0.4 | -31.4% | 4.2 | -5.7 | -1.1 | -24.6
COc1ccc(-n2c(C)cc(C(=O)Cn3nnc4ccccc4c3=O)c2C)cc1 | -0.1 | -19.4% | 3.1 | -1.2 | -5.1 | -24.7
CN1CCN(c2ccc(S(=O)(=O)N3CCCCC3)cc2NC(=O)c2ccc(C#N)cc2)CC1 | 0.6 | -21.8% | 0.7 | -2.3 | 0.7 | -44.6*
CCCCn1c(=O)[nH]c(=O)c2c1ncn2Cc1ccco1 | 0.3 | -12.4% | 0.9 | -1.2 | 4.4 | -5.1
SMILES | TRHR ag | USP1 inh | D1 ag | D1 potentiator | TRHR PAM | D1 antagonist
COC(=O)c1sc(NC(=O)c2ccco2)nc1C | -0.4 | -28.6% | 5.7 | 1.4 | 4.8 | -2.1
Nc1cccc(CP(=O)(c2ccccc2)c2ccccc2)c1 | 0.3 | -3.4% | 0.9 | -3.9 | 31.4* | 2.8
COc1cccc(-c2ccc3c(N)c(C(=O)Nc4ccc(C)c(F)c4)sc3n2)c1 | -0.9 | -2.2% | 15.1 | -1.7 | 0.8 | -14.2
Cc1ccc(N=Nc2c(O)[nH]c3ccc(F)cc23)cc1 | -0.7 | ? | 116.9* | -2.3 | 4.3 | -47.9*
COc1ccc(/C=C(/NC(=O)c2ccco2)C(=O)N2CCCCCC2)cc1OC | 0.2 | 1.9% | 35.8* | -1.9 | 15.2 | 29.3
N#Cc1ccc(C(=O)Nc2cc(S(=O)(=O)N3CCOCC3)ccc2N2CCOCC2)cc1 | / | -6.6% | / | / | / | /
Cc1cc(C)n2nc(SCC(=O)N/N=C/c3ccccn3)nc2n1 | 0.6 | -22.4% | 1.2 | 1.4 | -0.5 | -35.6*
COc1ccccc1NC(=O)NCC(c1ccco1)N1CCCCC1 (configuration not stated) | 0.2 | -15.0% | 4.9 | -4.2 | -2.6 | -41.3*
CC(=O)Nc1cccc(C(=O)/C=C/c2ccc(N(C)C)cc2)c1 | 153.2* | 5.62µM* | 401.4* | 14.8 | 1.3 | 6.1
CCC(NC(=O)Nc1nnc(C(F)(F)F)s1)(C(F)(F)F)C(F)(F)F | 12.4 | -12.1% | 31.3* | -10.6 | -2.9 | -57.8*
O=C(Oc1ccc(Nc2ncnc3ccccc23)cc1)c1cccnc1 | 1.4 | -22.9% | -0.9 | -2.7 | -3.6 | -47.1*
O=C(CCn1cnc2ccccc2c1=O)NCc1ccccc1 | 0.6 | -8.2% | 0.8 | -0.1 | 6.5 | 23.6
CSC1=NC2(CCN(C(=O)NC3CCCCC3)CC2)N=C1c1ccc(C)cc1 | -0.8 | -6.9% | -0.9 | 0.9 | 11.9 | 0.3
CCN(c1ccccc1)S(=O)(=O)c1c(-c2ccc(C)cc2)csc1C(=O)OC | 0.3 | -19.2% | 4.7 | 11.1 | 2.6 | 32.4
Cc1ccc(CN(Cc2cccn2-c2nnc(N3CCCC3=O)s2)C(=O)Nc2cc(C)cc(C)c2)cc1 | 0.0 | -15.8% | 1.1 | -4.7 | 2.8 | 9.7
O=C(N/C(=C\c1cccnc1)C(=O)N1CCOCC1)c1ccco1 | 1.4 | -0.5% | 1.1 | -6.5 | 5.6 | -32.7*
O=[N+]([O-])c1ccc(N=Cc2sc3ccccc3c2O)cc1 | 6.9 | -6.8% | 31.5* | -7.3 | -4.3 | 6.9
Cc1ccccc1OCC(=O)N(CC(C)C)c1c(N)n(CC(C)C)c(=O)[nH]c1=O | 0.1 | -14.7% | 2.8 | -4.2 | -1.2 | -7.1

Assay outcomes from PubChem BioAssay.
